# Biological target: CaNbp2
# Test: SPOT peptide array binding signal intensity (averaged, normalized) (arbitrary units (background-subtracted, floor 0; scale differs between SH3 domains)); higher = stronger binding of the SH3 domain to the peptide
# Protocol: (§1)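 GST-tagged SH3 domains from S. cerevisiae (Sc), A. gossypii (Ag), C. albicans (Ca) and S. pombe (Sp) were incubated at 10 ug/ml overnight at 4 C on cellulose SPOT membranes carrying 292 synthetic 15-mer peptides mined from the S. cerevisiae proteome (cysteines replaced by serines). Binding was detected with anti-GST antibody, HRP secondary and chemiluminescence, quantified with Genespotter, and reported as normalized spot intensities averaged over biological replicates.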
row,Binder,SPOT peptide array binding signal intensity
1,RRSKSLPITPKSIFN,128

# Biological target: CaRvs167
# Test: as above
# Protocol: as §1
row,Binder,SPOT peptide array binding signal intensity
1,RRSKSLPITPKSIFN,2.33

# Biological target: CaRvs167-3
# Test: as above
# Protocol: as §1
row,Binder,SPOT peptide array binding signal intensity
1,RRSKSLPITPKSIFN,8.25

# Biological target: CaSho1
# Test: as above
# Protocol: as §1
row,Binder,SPOT peptide array binding signal intensity
1,RRSKSLPITPKSIFN,353

# Biological target: CaSla1-D1-D2
# Test: as above
# Protocol: as §1
row,Binder,SPOT peptide array binding signal intensity
1,RRSKSLPITPKSIFN,1140

# Biological target: CaSla1-D3
# Test: as above
# Protocol: as §1
row,Binder,SPOT peptide array binding signal intensity
1,RRSKSLPITPKSIFN,0.5

# Biological target: ScAbp1
# Test: as above
# Protocol: as §1
row,Binder,SPOT peptide array binding signal intensity
1,RRSKSLPITPKSIFN,84

# Biological target: ScBbc1
# Test: as above
# Protocol: as §1
row,Binder,SPOT peptide array binding signal intensity
1,RRSKSLPITPKSIFN,11

# Biological target: ScBem1-D1
# Test: as above
# Protocol: as §1
row,Binder,SPOT peptide array binding signal intensity
1,RRSKSLPITPKSIFN,88

# Biological target: ScBzz1-D1
# Test: as above
# Protocol: as §1
row,Binder,SPOT peptide array binding signal intensity
1,RRSKSLPITPKSIFN,31

# Biological target: ScBzz1-D2
# Test: as above
# Protocol: as §1
row,Binder,SPOT peptide array binding signal intensity
1,RRSKSLPITPKSIFN,12.5

# Biological target: ScCyk3
# Test: as above
# Protocol: as §1
row,Binder,SPOT peptide array binding signal intensity
1,RRSKSLPITPKSIFN,54

# Biological target: ScFus1
# Test: as above
# Protocol: as §1
row,Binder,SPOT peptide array binding signal intensity
1,RRSKSLPITPKSIFN,47.5

# Biological target: ScHof1
# Test: as above
# Protocol: as §1
row,Binder,SPOT peptide array binding signal intensity
1,RRSKSLPITPKSIFN,≤ 0

# Biological target: ScHse1
# Test: as above
# Protocol: as §1
row,Binder,SPOT peptide array binding signal intensity
1,RRSKSLPITPKSIFN,420

# Biological target: ScLsb1
# Test: as above
# Protocol: as §1
row,Binder,SPOT peptide array binding signal intensity
1,RRSKSLPITPKSIFN,2.5

# Biological target: ScLsb2
# Test: as above
# Protocol: as §1
row,Binder,SPOT peptide array binding signal intensity
1,RRSKSLPITPKSIFN,1

# Biological target: ScLsb3
# Test: as above
# Protocol: as §1
row,Binder,SPOT peptide array binding signal intensity
1,RRSKSLPITPKSIFN,≤ 0

# Biological target: ScLsb4
# Test: as above
# Protocol: as §1
row,Binder,SPOT peptide array binding signal intensity
1,RRSKSLPITPKSIFN,8

# Biological target: ScMyo3
# Test: as above
# Protocol: as §1
row,Binder,SPOT peptide array binding signal intensity
1,RRSKSLPITPKSIFN,8.5

# Biological target: ScMyo5
# Test: as above
# Protocol: as §1
row,Binder,SPOT peptide array binding signal intensity
1,RRSKSLPITPKSIFN,2

# Biological target: ScNbp2
# Test: as above
# Protocol: as §1
row,Binder,SPOT peptide array binding signal intensity
1,RRSKSLPITPKSIFN,47

# Biological target: ScPex13
# Test: as above
# Protocol: as §1
row,Binder,SPOT peptide array binding signal intensity
1,RRSKSLPITPKSIFN,≤ 0

# Biological target: ScRvs167
# Test: as above
# Protocol: as §1
row,Binder,SPOT peptide array binding signal intensity
1,RRSKSLPITPKSIFN,0.333

# Biological target: ScSho1
# Test: as above
# Protocol: as §1
row,Binder,SPOT peptide array binding signal intensity
1,RRSKSLPITPKSIFN,4000

# Biological target: ScSla1-D1-D2
# Test: as above
# Protocol: as §1
row,Binder,SPOT peptide array binding signal intensity
1,RRSKSLPITPKSIFN,2340

# Biological target: ScSla1-D3
# Test: as above
# Protocol: as §1
row,Binder,SPOT peptide array binding signal intensity
1,RRSKSLPITPKSIFN,54

# Biological target: SpAbp1-D1
# Test: as above
# Protocol: as §1
row,Binder,SPOT peptide array binding signal intensity
1,RRSKSLPITPKSIFN,205

# Biological target: SpBbc1
# Test: as above
# Protocol: as §1
row,Binder,SPOT peptide array binding signal intensity
1,RRSKSLPITPKSIFN,1.5

# Biological target: SpBzz1-D1
# Test: as above
# Protocol: as §1
row,Binder,SPOT peptide array binding signal intensity
1,RRSKSLPITPKSIFN,204

# Biological target: SpBzz1-D2
# Test: as above
# Protocol: as §1
row,Binder,SPOT peptide array binding signal intensity
1,RRSKSLPITPKSIFN,≤ 0

# Biological target: SpCyk3
# Test: as above
# Protocol: as §1
row,Binder,SPOT peptide array binding signal intensity
1,RRSKSLPITPKSIFN,3

# Biological target: SpHof1
# Test: as above
# Protocol: as §1
row,Binder,SPOT peptide array binding signal intensity
1,RRSKSLPITPKSIFN,2190

# Biological target: SpHof1-2
# Test: as above
# Protocol: as §1
row,Binder,SPOT peptide array binding signal intensity
1,RRSKSLPITPKSIFN,1340

# Biological target: SpHof1-3
# Test: as above
# Protocol: as §1
row,Binder,SPOT peptide array binding signal intensity
1,RRSKSLPITPKSIFN,1120

# Biological target: SpHse1
# Test: as above
# Protocol: as §1
row,Binder,SPOT peptide array binding signal intensity
1,RRSKSLPITPKSIFN,216

# Biological target: SpLsb1
# Test: as above
# Protocol: as §1
row,Binder,SPOT peptide array binding signal intensity
1,RRSKSLPITPKSIFN,≤ 0

# Biological target: SpLsb4
# Test: as above
# Protocol: as §1
row,Binder,SPOT peptide array binding signal intensity
1,RRSKSLPITPKSIFN,64.5

# Biological target: SpMyo1
# Test: as above
# Protocol: as §1
row,Binder,SPOT peptide array binding signal intensity
1,RRSKSLPITPKSIFN,24.8

# Biological target: SpNbp2
# Test: as above
# Protocol: as §1
row,Binder,SPOT peptide array binding signal intensity
1,RRSKSLPITPKSIFN,39.5

# Biological target: SpPex13
# Test: as above
# Protocol: as §1
row,Binder,SPOT peptide array binding signal intensity
1,RRSKSLPITPKSIFN,5

# Biological target: SpRvs167
# Test: as above
# Protocol: as §1
row,Binder,SPOT peptide array binding signal intensity
1,RRSKSLPITPKSIFN,4.33

# Biological target: SpSla1-D1-D2
# Test: as above
# Protocol: as §1
row,Binder,SPOT peptide array binding signal intensity
1,RRSKSLPITPKSIFN,1130

# Biological target: SpSla1-D3
# Test: as above
# Protocol: as §1
row,Binder,SPOT peptide array binding signal intensity
1,RRSKSLPITPKSIFN,≤ 0

# Source: the supplement of paper PMC4466140
